# In PubChem BioAssay AID485314 (National Center for Advancing Translational Sciences (NCATS), 2010):
# Hit rate of the full screen: of about 340,000 compounds, about 4,500 (1.3%) were called active. Where a call stands in place of a potency, no number is given. Roughly 5% stayed inconclusive and do not appear here. Calls come from the whole dose curve; as a rule, active = well fitted inhibition curve with a large enough effect; inconclusive = small, poorly fitted or top-dose-only effect, or another doubt; inactive = no such curve, though single readings can be large or run the other way. This excerpt belongs to a sample that is enriched for actives.
# Target: DNA polymerase beta (Homo sapiens) (UniProt P06746)
# Experiment: qHTS Assay for Inhibitors of DNA Polymerase Beta
# Settings: Pol beta primer extension/strand displacement, fluorescence kinetic; series mostly up to 114 µM
# In short: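 Values derive from four-parameter Hill fits of normalized kinetic data: reads at 0 and 10 min following addition of 50 nM substrate to 10 nM Pol beta preincubated 15 min with compound.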
# Potency is the fitted concentration of half-maximal effect.
row,Compound,Potency
1,COc1cccc(S(=O)(=O)NCc2ccc(C(=O)NCc3ccccn3)cc2)c1,inactive
2,Cc1cc(/C=C2\SC(=O)N(C)C2=O)c(C)n1-c1cccc(C(=O)O)c1,28.2 µM (active)
3,Cc1ccc(CSc2nc3cccnc3n2Cc2ccc(C(=O)NC3CC3)cc2)cc1,inactive
4,Cc1ccc(OCCCC(=O)Nc2ccc(S(=O)(=O)Nc3cc(C)nc(C)n3)cc2)cc1,inactive
5,CCCCNC(=O)CSc1nc2n[nH]c(C)c2c(=N)n1-c1cccc(Cl)c1C,inactive
6,CC(C)(C)c1ccc(S(=O)(=O)Nc2ccc(O)c(Sc3nc4ccccc4s3)c2)cc1,inactive
7,O=C(Nc1ccc(Oc2ccccc2)cc1)C1CCN(S(=O)(=O)c2ccc(Cl)cc2)CC1,inactive
8,CCC(=O)Nc1cccc(-c2nc3cc(C)ccc3o2)c1,inactive
9,Cc1cccc(NC(=O)c2ccc(F)c(S(=O)(=O)N(C)C3CCCCC3)c2)c1,inactive
10,COc1ccc(-c2nc3c(c(SCC(=O)Nc4ccc(C(=O)O)cc4)n2)Cc2ccccc2O3)cc1,2.24 µM (active)
11,COCCCNC(=S)N1CCCC(c2nc3cc(C)c(C)cc3[nH]2)C1 (stereo not drawn),39.8 µM (active)
12,O=C(Cc1cccs1)Nc1nnc(SCc2ccc(F)cc2)s1,inactive
13,Cc1ccc(C(=O)NNC(=O)c2cc3cc4ccccc4nc3s2)cc1,50.1 µM (active)
14,COc1ccc(S(=O)(=O)/N=C2\C=C(NS(=O)(=O)c3ccccc3)C(=O)c3ccccc32)cc1,79.4 µM (active)
15,COc1cc(-c2noc(-c3ccc(N4CCCC4)c([N+](=O)[O-])c3)n2)cc(OC)c1OC,inactive
16,O=C(COc1ccccc1)OCc1cc(=O)n2nc(-c3cccs3)sc2n1,31.6 µM (active)
17,CCC(C)NC(=O)CSC1=Nc2ccccc2C2=NC(CCC(=O)NCc3ccco3)C(=O)N12 (stereo not drawn),inactive
18,O=C(O)c1ccc(Cn2c(SCc3ccc(F)cc3)nc3ccncc32)cc1,inactive
19,COc1cc(NC(=O)CSc2nc3nc(C)c(Cc4ccc(C)cc4)c(C)n3n2)cc(OC)c1OC,inactive
20,Cc1cccc(-n2ccnc2SCC(=O)Nc2cc(C(F)(F)F)ccc2Cl)c1,inactive
21,O=C(CCCN1C(=O)/C(=C/c2ccccc2)SC1=S)Nc1ccc(O)cc1,inactive
22,COc1ccc(/C=C2\SC(=S)N(CC(=O)NNC(=O)c3ccncc3)C2=O)cc1,inactive
23,O=C(CCCN1C(=O)/C(=C/c2cccs2)SC1=S)Nc1ccc(O)cc1,inactive
24,COc1cc2c(C(=O)O)c(C)n(C)c2c2ccccc12,inactive
25,Cc1nnc(NC(=O)CSc2nc3c([nH]c4ccccc43)c(=O)n2-c2cccc(Cl)c2)s1,inactive
26,Cc1ccc(C)c(NC(=O)CSC2=Nc3ccccc3N=C(c3ccc(F)cc3)C2)c1,inactive
27,CCOC(=O)CCCNC(=O)COC(=O)/C=C/c1ccc2c(c1)OCO2,inactive
28,Cc1c(CCNC(=O)c2ccc(C(F)(F)F)cc2)sc2nc(-c3ccc(F)cc3)nn12,inactive
